High-throughput results: PubChem, National Center for Advancing Translational Sciences (NCATS)
The list is not random: actives were taken first. Their share in the collection is about 15%.
HCMV inh: human cytomegalovirus inhibition; AID 1259415; HFF cells, HCMV-luciferase reporter, 72 h; active compounds read low; 4.5% of 410,000 active; activity change, negative = inhibition, % at 57.5 µM; in the data active means activity change below about -60%; inconclusive means no clear call, values can overlap the other calls; inactive means above about -39%; further: on the % scale 0 is the no-effect control and ±100 the full control effect
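HFF cells seeded 16 h at 37C, treated with compounds, infected with luciferase-reporter HCMV at MOI 1 PFU/cell; luciferase read at 72 h post infection, normalized to buffer-only and Salinomycin controls.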
Sm TGR inh: S. mansoni TGR enzyme inhibition; purified TGR, DTNB reduction, TNB absorbance 405 nm; Q962Y6; 3% of 360,000 active; Potency, µM (titrated, usually from 114 µM), for the others: top-dose activity change, negative = inhibition, most hits filed as inhibitors; further: potency means the concentration at half of the fitted maximal effect; on the % scale 0 is the no-effect control and ±100 the full control effect; nearly all actives have a fitted effect of over 60% in size
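First, TGR (20 nM dispensed) and NADPH were mixed with compound. Second, a 15 min room-temperature incubation followed. Third, further NADPH and then DTNB were added to start the reaction. Finally, TNB absorbance was monitored kinetically.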
HCV inh: HCV inhibition; Huh7.5.1 HCVcc-Cre infection, luciferase reporter, 44 h; Potency, µM (titrated, usually from 41.8 µM), inactives show at the top dose activity change, negative = inhibition, usual class: inhibitors; 3.4% of 340,000 active; further: potency means the concentration at half of the fitted maximal effect; on the % scale 0 is the no-effect control and ±100 the full control effect
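Compounds are dispensed onto cells plated 4 h earlier at 1,000 per well, with HCVcc-Cre virus (about 0.5 moi) added next. Following 44 h of culture, luminescent signal is measured for 15 sec after 15 min with substrate at room temperature.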
Pf growth 48h: inhibits P. falciparum growth in the first generation, 48 h | P. falciparum luciferase growth in erythrocytes, 48 h | Potency, µM (titrated, usually from 28.7 µM), without a hit: at the highest dose activity change, negative = inhibition, actives largely listed as inhibitors | 5.9% of 310,000 active | AID 504832; further: potency means the concentration at half of the fitted maximal effect; on the % scale 0 is the no-effect control and ±100 the full control effect
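Erythrocytes infected with P. falciparum carrying an integrated firefly luciferase reporter (2% hematocrit, 0.1% parasitemia final) were exposed to compounds in RPMI 1640 with 0.5% Albumax at 37 C, 5% CO2. Growth inhibition was scored as reduced luminescence.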
Pf growth 96h: P. falciparum growth inhibition at 96 hours. AID 504834. 6.9% of 320,000 active. Potency, µM (titrated, usually from 28.7 µM), inactives show at the highest dose activity change, negative = inhibition, actives largely listed as inhibitors. P. falciparum luciferase reporter growth, 96 h; further: potency means the concentration at half of the fitted maximal effect; on the % scale 0 is the no-effect control and ±100 the full control effect
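Plates of compound plus infected erythrocytes (2% hematocrit, 0.05% parasitemia final) incubate 96 hours, 37 C, 5% CO2. Detection reagent added; reduced luminescence from the parasites' luciferase reporter flags inhibition.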
SARS PLP yeast: SARS-CoV PLP inhibition in yeast | S. cerevisiae expressing SARS-CoV PLpro, growth rescue | Potency, µM (top dose mostly 32.9 µM), for inactives: at the highest dose activity, positive = growth rescue, hits mostly activators | 0.19% of 330,000 active; calls by dose curve; further: potency means the concentration at half of the fitted maximal effect; 0% is about no effect; nearly all actives have a fitted effect of over 55% in size
* = called active by the depositor; i = inactive; ? = inconclusive; / = not tested or not shown; [ ] = remark or other dose. Unless noted, the call rests on the fitted dose curve; in most records, active means well fitted curve in the direction sought with a large enough effect; inconclusive means small, poorly fitted or top-dose-only effect, or another doubt; inactive means no such curve, though single readings can be large; an effect the other way counts as inactive or inconclusive.

SMILES	HCMV inh	Sm TGR inh	HCV inh	Pf growth 48h	Pf growth 96h	SARS PLP yeast
CCN(CC)CCN(C(=O)/C=C/c1cccs1)c1nc2ccc(Cl)cc2s1	?	-7%	?	?	?	-2%
CN1CCN(CCOc2cccc(Cl)c2)CC1	45	1%	-19%	68%	10µM*	3%
COc1ccc(CC(=O)NNC(=O)COc2ccc(Br)cc2C)cc1OC	-13	-8%	17%	1%	-25%	-2%
Cc1ccccc1C(=O)NCc1ccc2c(c1)CCN2C(=O)c1ccc(F)cc1	3	-7%	/	/	/	/
CCOC(=O)c1ccc(OCC2c3cc(OC)c(OC)cc3CCN2C(=O)c2ccc(S(=O)(=O)N3CCCC3)cc2)cc1 (stereo unspecified)	12	-2%	/	/	/	/
CN1C2CCC1CC(OC(c1ccccc1)c1ccc(Cl)cc1)C2 (stereo unspecified)	?	/	/	4.8µM*	9%	/
Cc1ccc(-c2cc3c(n2-c2ccc(C(=O)O)cc2)CCCC3=O)cc1	84	0%	3%	4%	-1%	5%
O=C(O)c1c(Cl)c(Cl)c(Cl)c(Cl)c1C(=O)OCC1CCCO1 (stereo unspecified)	-30	/	/	/	/	/
CCCC(C)NC(=O)c1cc(S(=O)(=O)N2CCCCCC2)ccc1OC (stereo unspecified)	-7	-2%	-9%	?	?	-6%
COC(=O)C1=C(c2cccc(OCc3ccccc3)c2)C[C@@H]2CC[C@H]1N2C(=O)NCc1ccc(Cl)cc1	-26	0%	?	8.3µM*	?	-1%
O=C(CSc1nc2cc(Cl)ccc2o1)NC1CC1	0	/	-4%	/	/	0%
COc1ccc(Cn2c(SCC(=O)N3CCN(c4ccc(F)cc4)CC3)nc3ccccc32)cc1	-67*	-1%	/	/	/	/
COc1ccc(CCNC(=O)CCc2cn(Cc3ccc(C)cc3)c3ccccc23)c(OC)c1OC	?	0%	/	/	/	/
Cc1c(C(=O)N2CCC(C)(C(=O)NS(=O)(=O)C3CC3)C2)oc2ccccc12 (stereo unspecified)	9	/	/	/	/	/
COc1ccc(C)cc1NC(=O)COCc1cc(-c2ccc(F)cc2)on1	9	7%	/	/	/	/
Cc1ccc(Cn2cc(CCC(=O)O)c3ccccc32)cc1	45	6%	1%	/	4.7µM*	0%
O=C(Nc1ccc(Cl)c(S(=O)(=O)N2CCCCC2)c1)C1=COCCO1	-33	-11%	?	10%	?	-17%
Cc1ccc(C(=O)/C=C/C(=O)c2ccc(C)cc2)cc1	62	2.2µM*	0%	i	-3%	-9%
COc1ccc(C2CC(c3cccs3)=NN2S(C)(=O)=O)cc1 (stereo unspecified)	7	15%	7%	68%	49%	0%
COC(=O)c1[nH]c2cc(OC)ccc2c1NC(=O)CN1CCN(c2cccc(C)c2)C(C)C1 (stereo unspecified)	-31	-22%	10µM*	12µM*	10µM*	-22%
C=C1C(=O)[C@]23C[C@H]1CCC2[C@@]1(C)C(C[C@@H]3O)[C@](C)(C(=O)OC)CC[C@@H]1OC(C)=O (stereo partly specified)	-101*	/	/	/	/	/
CN(C)C(CNC(=O)c1ccc2c(=O)n(-c3ccccc3F)c(=S)[nH]c2c1)Cc1ccccc1 (stereo unspecified)	56	?	2.2µM*	?	?	0%
Cc1cc2c(C)nc3ccccc3c2o1	-22	0%	11µM*	35%	3%	4%
CCCOc1ccc(-c2c(=O)n(OCc3ccc([N+](=O)[O-])cc3)c3ccccc3[n+]2[O-])cc1	23	-2%	4%	13%	?	4%
O=C(CCc1ccccc1)NC(=S)Nc1cc(C(F)(F)F)ccc1N1CCOCC1	45	-29%	-8%	?	8.3µM*	-1%
SMILES	HCMV inh	Sm TGR inh	HCV inh	Pf growth 48h	Pf growth 96h	SARS PLP yeast
CC1CN(C(=O)C(Sc2ccccc2)c2ccccc2)CC(C)O1 (stereo unspecified)	8	-3%	-7%	9%	10µM*	?
CCCCOc1ccc(C2c3c(-c4ccccc4O)n[nH]c3C(=O)N2Cc2ccncc2)cc1OC (stereo unspecified)	7	-7%	/	/	/	/
CC(=C/c1ccccc1)/C=N/Nc1nc(N2CCCCC2)nc(N2CCCCC2)n1	-19	-8%	3%	3%	?	11%
CC(C)NC(=O)NC(=O)CN1c2cccc3cccc(c23)S1(=O)=O	3	-28%	-3%	9%	10%	1%
O=C(O)c1ccccc1-n1ncc2c1/C(=C/c1ccc(Cl)cc1)CC2	-19	14µM*	/	63%	54%	-1%
O=[N+]([O-])c1cc(C(F)(F)F)ccc1N1CCN(S(=O)(=O)c2ccc3c(c2)CCCC3)CC1	-96*	2%	?	-3%	11%	-11%
COc1ccc(NC(=O)CSc2nnc(-c3ccncc3)o2)c([N+](=O)[O-])c1	34	-21%	23%	17%	?	12%
CC(C)CNC(=O)c1ccccc1C(=O)NC1(C(=O)NCC(C)C)CCCC1	-11	/	0%	/	/	/
COc1cccc(C(=O)Nn2cnnc2)c1OC	26	5%	19%	8%	2.1µM*	3%
COc1cccc(CN2CCN3C(C(=O)Nc4ccccc4)=COC3=NC2=O)c1	-62*	/	/	/	/	/
CCc1nc2ccc(C(=O)N3CCN(c4ccccc4)CC3)cn2c1N(CCC(C)C)CCN(C)C	-29	/	/	/	/	/
N#CCCCc1cc2ccccc2cn1	-7	/	?	/	/	2%
COc1ccc(S(=O)(=O)n2nc(OC(=O)c3ccccc3Br)cc2N)cc1	39	?	4%	-1%	200%	-2%
C=C1C(=O)OC2CC1C(O)CC(C)=CCCC(C)=CC(O)CC2C (stereo unspecified)	-34	/	7.1µM*	/	/	/
COc1ccc(-c2cn3c(C)c(C(=O)Nc4ccncc4)sc3n2)cc1	-36	-23%	4.5µM*	/	?	1%
Cc1ccc(NC(=O)COC(=O)C2CC2(Cl)Cl)cc1C (stereo unspecified)	-2	-11%	17%	20%	49%	0%
O=C(O)c1ccccc1N/C=C\[N+](=O)[O-]	-6	28µM*	8%	9%	?	-2%
COc1ccccc1OCC(=O)Nc1ccc(S(=O)(=O)N(C)c2ccccc2)cc1	-2	5%	11µM*	?	?	-1%
CN(c1ccccc1)S(=O)(=O)c1cccc(NC(=O)c2ccc(Cl)c([N+](=O)[O-])c2)c1	-3	/	11µM*	/	/	/
CCCCNC(=O)N[C@H]1CC[C@@]23CCCN2C(=O)CCC[C@H]3[C@H]1C	-8	/	/	/	/	/
